HCV inhibitor – inhibitors of hepatitis C virus infection. hit rate 3.4% among 340,000. Huh7.5.1 HCVcc-Cre infection, luciferase reporter, 44 h. AID 651820. Potency, µM (titrated, usually from 41.8 µM), without a hit: top-dose activity change, negative = inhibition, hits mostly inhibitors; further: potency means the concentration at half of the fitted maximal effect; on the % scale 0 is the no-effect control and ±100 the full control effect
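Cells (1,000/well) were plated 4 h before compound, then infected with HCVcc-Cre virus (~0.5 moi). After 44 h further culture, infection was read as luciferase luminescence following a 15 min substrate incubation at room temperature.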
Pf growth 96h – P. falciparum growth inhibition at 96 hours; P. falciparum luciferase reporter growth, 96 h; Potency, µM (titrated, usually from 28.7 µM), for inactives: top-dose activity change, negative = inhibition, usual class: inhibitors; hit rate 6.9% among 320,000; AID 504834; further: potency means the concentration at half of the fitted maximal effect; on the % scale 0 is the no-effect control and ±100 the full control effect
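P. falciparum expressing integrated firefly luciferase, in erythrocytes at 2% hematocrit, 0.05% parasitemia, incubated with compounds 96 h at 37 C, 5% CO2. Growth inhibition read as loss of luminescence; two-generation exposure targets delayed-death apicoplast inhibitors.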
HCMV antiviral – inhibitors of human cytomegalovirus | hit rate 4.5% among 410,000 | HFF cells, HCMV-luciferase reporter, 72 h; stronger effect = lower value | activity change, negative = inhibition, % at 57.5 µM | AID 1259415; in the data active means activity change below about -60%; inconclusive means no clear call, values can overlap the other calls; inactive means above about -39%; further: on the % scale 0 is the no-effect control and ±100 the full control effect
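Inhibition of viral replication was scored as loss of reporter luminescence in HFFs infected with HCMV-luciferase (MOI 1 PFU/cell) for 72 h; compounds tested at 2 doses, normalized to buffer and Salinomycin controls.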
Cycloheximide cs – affects cycloheximide protein synthesis inhibition readout, counter-screen; cell reporter, cycloheximide protein synthesis inhibition counterscreen; max response, %; hit rate 12% among 300,000; in the data active means max response mostly above about 13%, no sharp cut-off; inactive means mostly below about 14%; further: read at 38.3 µM for the half of the compounds with a filed dose; 0% is about no effect
Shiga toxin inh – Shiga toxin inhibition. inhibition, % at 38.7 µM. AID 2315. hit rate 9.2% among 290,000. Vero cells, Shiga toxin protein synthesis inhibition reporter; in the data active means inhibition mostly above about 28%, no sharp cut-off; inactive means mostly below about 43%; further: 0% is about no effect
Pf growth 48h – P. falciparum growth inhibition at 48 hours (one generation); P. falciparum luciferase growth in erythrocytes, 48 h; Potency, µM (highest dose often 28.7 µM), for inactives: top-dose activity change, negative = inhibition, hits mostly inhibitors; hit rate 5.9% among 310,000; further: potency means the concentration at half of the fitted maximal effect; on the % scale 0 is the no-effect control and ±100 the full control effect
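Erythrocytes infected with P. falciparum carrying an integrated firefly luciferase reporter (2% hematocrit, 0.1% parasitemia final) were exposed to compounds in RPMI 1640 with 0.5% Albumax at 37 C, 5% CO2. Growth inhibition was scored as reduced luminescence.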
Starred values were filed as active, the others as inactive; ? = inconclusive; . = not tested or not shown; [ ] = remark or other dose. Most compounds without a hit are left out; they make up all but 21% or so of the library. Unless noted, the call rests on the fitted dose curve; in most records, active means well fitted inhibition curve with a large enough effect; inconclusive means small, poorly fitted or top-dose-only effect, or another doubt; inactive means no such curve, though single readings can be large or run the other way.

SMILES | HCV inhibitor | Pf growth 96h | HCMV antiviral | Cycloheximide cs | Shiga toxin inh | Pf growth 48h
CCc1cc(CNC(=O)C2CCC(=O)N(CCc3cccc(F)c3)C2)on1 (stereo not drawn) | 38.1% | 13.1µM* | 5.7 | -2.9 | 9.9 | 2.7%
NC(=O)N/N=C/c1sc(=O)n(-c2ccccc2)c1Cl | 7.3% | 25.4% | 18.1 | 15.6* | 46.8 | 27.8%
O=C(N/N=C/c1ccc(Br)s1)c1ccc([N+](=O)[O-])cc1 | ? | -10.7% | 1.1 | 11.5 | -11.5 | 2.08µM*
COc1cccc(CN2C(=O)C(C)N(C(=O)c3ccccc3)c3ccccc32)c1 (stereo not drawn) | ? | 10.4µM* | -71.4* | -0.5 | 5.3 | ?
COc1ccc([C@@H]2[C@@H]3C(=O)N(C(C)(C)C)C(=O)[C@@H]3[C@]3(C)C(=O)N(c4cccc(Cl)c4)C(=O)N23)cc1 | 4.9% | -24.4% | -71.2* | . | . | ?
COc1ccc(CC(=O)Nc2ccccc2N2CCCC2)cc1 | -5.8% | ? | 9.8 | 1.1 | -6.5 | ?
CCOC(=O)C1CCN(C(=S)NC(=O)c2cccs2)CC1 | 11.7% | 1.6% | 21.9 | 29.0* | 47.2 | ?
O=C(COC(=O)c1cc[n+]([O-])cc1)Nc1ccc([N+](=O)[O-])cc1C(F)(F)F | ? | 62.3% | 5.3 | . | . | 1.9%
Cc1occc1C(=O)NC1CCCCCC1 | 14.7% | -8.0% | 29.3 | 16.8 | 51.4 | -13.9%
CCCCCCCCNCCS(=O)(=O)NN1CCOCC1 | ? | . | -26.7 | . | . | .
COC(=O)[C@@H]1[C@@H](CO)[C@@H]2Cn3c(ccc(Br)c3=O)[C@H]1N2S(C)(=O)=O | . | . | 16.2 | . | . | .
Cc1ccc(-c2nn(-c3cc(Cl)ccc3[N+](=O)[O-])c(=O)c3ccccc23)cc1 | ? | 11.7µM* | ? | -2.2 | -1.4 | ?
C=CCN1C(=O)c2ccccc2NC1c1cc(Br)cs1 (stereo not drawn) | -29.8% | ? | ? | -4.2 | -7.6 | 10.4µM*
CCC(CC)c1nnc(NC(=O)c2cc([N+](=O)[O-])ccc2N2CCCCC2)s1 | 7.08µM* | ? | -34.1 | -2.0 | -3.6 | ?
O=C1CC(c2cccnc2)=NN1c1ccc(Cl)cc1Cl | -1.1% | 26.9% | -100.4* | -4.7 | 17.8 | ?
CCS(=O)(=O)N1Cc2ccccc2CC1C(=O)NCCc1ccccc1 (stereo not drawn) | -2.7% | 6.5% | 0.3 | 19.0* | 22.0 | -19.2%
O=C(NCCN1CCOCC1)c1cc(-c2ccccc2)on1 | -14.4% | . | -0.7 | 22.0* | 74.3* | 58.6%
CCOC(=O)c1sc(NC(=O)c2c(-c3ccccc3)c(-c3ccccc3)nn(C)c2=O)nc1C | . | . | -13.4 | . | . | .
COc1cccc(NC(=O)CN(C)C(=O)c2c(C)nn(-c3ccccc3)c2Cl)c1 | ? | ? | -11.8 | . | . | ?
COc1ccc2nc3sc(C(=O)N4CCN(c5ccccc5)CC4)cc3cc2c1 | . | . | -3.7 | . | . | .
O=C(CNC(=O)c1[nH]cnc1C(=O)NC(c1ccccc1)c1ccccc1)OCc1ccccc1 | 9.8% | 1.85µM* | -4.9 | 4.8 | 5.7 | ?
CCC(c1nnnn1-c1c(C)cccc1C)N1CCN(CC)CC1 (stereo not drawn) | . | . | -22.9 | . | . | .
COc1ccc(-c2c(C)nn3c4c(cnc23)C(=O)CC(c2ccc(C)cc2)C4)cc1 (stereo not drawn) | . | . | 8.8 | . | . | .
Clc1cccc(CN2CCc3c([nH]c4ccccc34)C2)c1Cl | ? | ? | -91.0* | -3.1 | -8.5 | 1.85µM*
Cc1ccc(S(=O)(=O)N2C[C@H]3[C@H]4C(=O)N(c5ccccc5)C(=O)[C@H]4CC(=O)[C@H]3[C@@H]2c2cccc3ccccc23)cc1 | . | . | -8.1 | . | . | .
SMILES | HCV inhibitor | Pf growth 96h | HCMV antiviral | Cycloheximide cs | Shiga toxin inh | Pf growth 48h
CCOc1ccc(N(CC(=O)OC)S(=O)(=O)c2ccc(OC)c(OC)c2)cc1 | 9.3% | 37.0% | 2.9 | 1.3 | -7.1 | -15.4%
CC(=O)C1=C(O)C(=O)N(Cc2ccccc2)C1c1ccc(F)cc1 (stereo not drawn) | 13.4% | 10.5% | -76.6* | -2.0 | -5.8 | .
Cc1ccc(C)c(NC(=O)c2ccccn2)c1 | ? | . | 11.1 | 31.6* | 47.3* | 128.3%
CCc1ccc(C(=O)COC(=O)C(Cc2c[nH]c3ccccc23)NC(=O)c2ccc(Br)cc2)cc1 (stereo not drawn) | . | . | 24.2 | . | . | .
COC(=O)C1(Cc2ccccc2)NC(c2ccccc2C)C2C(=O)N(c3ccc4c(c3)OCO4)C(=O)C21 (stereo not drawn) | -29.9% | 22.7% | -0.7 | -0.9 | 3.2 | 11.7µM*
COc1ccc(-n2cnnc2SCC(=O)Nc2cc(C(C)(C)C)nn2-c2ccccc2)cc1 | -3.0% | ? | -96.5* | -4.5 | -3.0 | .
Cc1oc2ccc(O)c(CN(C)Cc3ccccc3)c2c1C(=O)Nc1cccc(C(F)(F)F)c1 | . | . | -78.8* | . | . | .
Cc1ccc(-c2nnc(N3CCN(C(=O)COc4cccc(C)c4)CC3)c3ccccc23)cc1 | ? | 13.1µM* | -34.2 | 0.9 | 17.4 | 8.28µM*
C/C(=N\NC(=S)Nc1c(C)cccc1C)c1ccc(OC(F)F)cc1 | ? | ? | -85.5* | -0.9 | 1.7 | 48.0%
C=CCN(C(=O)c1csnn1)C(C(=O)NC1CCCC1)c1c(F)cccc1Cl (stereo not drawn) | 13.1% | ? | 10.6 | -5.5 | 6.8 | -10.3%
COc1ccccc1NC(=S)NC(NC(=O)CC(C)C)C(Cl)(Cl)Cl (stereo not drawn) | -5.7% | ? | ? | 7.1 | -6.8 | 14.7µM*
O=C1CN(C(=O)/C=C/c2ccc(Br)cc2)CCN1 | 0.2% | 37.6% | -14.7 | 16.9* | 24.9 | 15.8%[0.00184 µM]
CS(=O)(=O)N1CCN(c2ccc(NC(=S)NC(=O)c3ccccc3[N+](=O)[O-])cc2)CC1 | 12.6µM* | 24.1% | -29.9 | 9.3 | -9.4 | 21.8%
C[n+]1cccc(C(=O)Nc2ccccc2)c1 | 10.7% | 32.5% | 32.7 | -2.6 | -4.7 | 29.6%
COc1ccc(S(=O)(=O)Nc2ccccc2Cl)cc1NC(C)=O | 7.7% | 10.0% | -25.6 | -2.1 | -3.0 | -12.6%[5.75 µM]
Cc1ccsc1C(=O)NNC(=O)C1CCCCC1C(=O)O (stereo not drawn) | 6.4% | 106.7% | -5.8 | 30.9* | 65.5* | 330.5%
Cn1ncc(Br)c1C(=O)NC1CCCCCC1 | 10.9% | ? | -18.6 | -1.5 | -3.0 | 10.7%
COc1cccc(NS(=O)(=O)c2ccc3c(c2)N(C)C(=O)CC(=O)N3C)c1 | . | . | -1.9 | . | . | .
COc1ccc(C(=O)NC(=S)NNC(=O)c2cccnc2)cc1 | -4.7% | -18.6% | 16.8 | -11.4 | 21.4 | -2.6%
N#Cc1c2c(c(N3CCN(c4ccccn4)CC3)n3c1nc1ccccc13)CCC2 | . | 0.131µM* | . | -10.0 | -9.5 | .
CCS(=O)(=O)N1Cc2ccccc2CC1C(=O)Nc1ccc(OC)cc1 (stereo not drawn) | -16.2% | -2.7%[5.75 µM] | -1.5 | 35.2* | 47.5 | -26.4%
COc1cc(O)oc1C=Nc1ccccc1 | -1.1% | -0.2% | 64.9 | 26.6* | 109.5* | 62.4%

High-throughput results deposited in PubChem by National Center for Advancing Translational Sciences (NCATS).
